The assay has as its target dTDP-4-dehydrorhamnose reductase (Mycobacterium tuberculosis (strain ATCC 25618 / H37Rv)) + dTDP-4-dehydrorhamnose 3,5-epimerase (Mycobacterium tuberculosis (strain ATCC 25618 / H37Rv)) (UniProt P9WH09+P9WH11). The assay can be described thus: M. tuberculosis RmlC/RmlD coupled enzyme inhibitors, primary screen, biochemical, compound mixtures, 384-well, from 1536-well plates (AID 1533). The settings on record: RmlC+RmlD coupled enzyme assay, percent inhibition, primary screen in compound mixtures, stronger effect = higher value.

The whole screen tested about 160,000 compounds, of which about 45 (0.03%) were called active. No stated cut-off is given here; in the data, active means inhibition mostly above about 34% (no sharp cut-off); inconclusive means no clear call, values can overlap the other calls; inactive means mostly below about 22%. Only a selection was taken, and actives are over-represented in it overall.

45 compounds from PubChem BioAssay AID1533 (PCMD, 2009) can be followed below.

Chain of dTDP-4-dehydrorhamnose reductase (Mycobacterium tuberculosis (strain ATCC 25618 / H37Rv)) + dTDP-4-dehydrorhamnose 3,5-epimerase (Mycobacterium tuberculosis (strain ATCC 25618 / H37Rv)) (P9WH09 whole entry, looked up): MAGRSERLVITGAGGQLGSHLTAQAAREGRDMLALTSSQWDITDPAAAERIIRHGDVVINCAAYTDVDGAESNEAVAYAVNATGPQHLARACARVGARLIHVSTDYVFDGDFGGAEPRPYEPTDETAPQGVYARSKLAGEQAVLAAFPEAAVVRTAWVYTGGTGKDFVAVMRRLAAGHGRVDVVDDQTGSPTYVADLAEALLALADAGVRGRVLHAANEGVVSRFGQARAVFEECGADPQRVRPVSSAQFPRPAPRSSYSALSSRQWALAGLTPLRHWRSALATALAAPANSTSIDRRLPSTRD
Chain of dTDP-4-dehydrorhamnose reductase (Mycobacterium tuberculosis (strain ATCC 25618 / H37Rv)) + dTDP-4-dehydrorhamnose 3,5-epimerase (Mycobacterium tuberculosis (strain ATCC 25618 / H37Rv)) (P9WH11 whole entry, looked up): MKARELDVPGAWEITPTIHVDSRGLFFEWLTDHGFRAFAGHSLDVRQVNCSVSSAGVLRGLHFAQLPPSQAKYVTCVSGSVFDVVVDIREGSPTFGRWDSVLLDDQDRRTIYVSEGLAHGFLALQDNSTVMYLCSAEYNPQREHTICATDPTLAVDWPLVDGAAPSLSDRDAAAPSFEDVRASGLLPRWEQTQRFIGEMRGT

As for `C=CCSc1nnc(NC(=O)c2ccc(NC(C)=O)cc2)s1`, the inhibition (at 3.6 µM) is 2.48% (inactive).
Same read-out and setting: under `O=C(Cc1ccccc1Cl)N1CCN(c2ccccn2)CC1` stands -5.39% (inactive); under `Cc1c(-c2cccc(Cl)c2)nc2ccccc2c1C(=O)OCC(=O)N(C)C1CCS(=O)(=O)C1` (stereo unspecified), 5.87% (inactive); under `Cn1c(SCC(=O)Nc2ccc(Cl)cc2)nc(O)cc1=O`, 3.67% (inactive).
On to `O=C(Nc1ccccc1)Nc1ccc(C(F)(F)F)cn1`, for which the inhibition (at 3.6 µM) is -12.1% (inactive).
Still for that read-out and setting: the value for `Cc1c(Cc2ccccc2)c(=O)oc2cc(OCC(N)=O)ccc12` was -14.1% (inactive); that for `S=c1[nH]nc(Nc2ccccc2)s1` was -6.55% (inactive); that for `CCC(C)(C)NC(=O)C(c1ccc(O)cc1)N(C(=O)Cn1nnc2ccccc21)c1ccc(NC(C)=O)cc1` (stereo unspecified) was 4.36% (inactive).
For the compound `CCCCc1nnc(NC(=O)CSc2nc(N)cc(=O)[nH]2)s1`, the inhibition (at 3.6 µM) was -1.44% (inactive).
On to `O=S(=O)(NC(=S)Nc1ccccc1)c1ccc(F)cc1`, for which, where the note is “at 3.6 µM”, the inhibition is -3.25% (inactive).
The same measure, in the same setting: under `CC(C)c1nc(SCC(=O)NC(=O)NC(C)(C)C)n[nH]1` stands -8.54% (inactive); under `CCCNc1c(N)c(=O)c1=O`, -3% (inactive).
Same read-out and setting: the value for `CC(=O)NC(CC(=O)Nc1nccs1)c1ccccc1` (stereo unspecified) was 3.67% (inactive).
The same measure, in the same setting: the value for `CN(CCC1CCOCC1)Cc1cn[nH]c1-c1ccc(-c2ccccc2)cc1` was 9.21% (inactive).
For the compound `COc1ccc(OCC(O)CNCCNc2nccc(C(F)(F)F)n2)cc1` (stereo unspecified), the inhibition is, setting by setting: (at 3.6 µM) 42.7% (inactive); (measured here: mean retest inhibition, at 5.5 µM) 10.5%.
For the compound `CCOc1ccc(NC(=S)N2CCCCCC2)cc1`, the inhibition (at 3.6 µM) was -16.4% (inactive).
Still for that read-out and setting: under `CCCCCN(C(=O)NC(=O)Nc1cccc(C)c1C)S(C)(=O)=O` stands -12.7% (inactive); under `O=C(Nc1cccnc1)c1cc([N+](=O)[O-])ccc1Cl`, -16% (inactive).
On to `CCCCSc1nnc2c(n1)OC=Nc1ccccc1-2`, for which the inhibition (at 3.6 µM) was 11.2% (inactive).
Still for that read-out and setting: the value for `CC(=O)NC(=S)Nc1ccc(NC(=O)c2cccnc2)cc1` was 2.81% (inactive); that for `CN1CCN(c2ncc3c(n2)CC(c2ccccc2F)CC3=O)CC1` (stereo unspecified) was 2.14% (inactive).
On the same count and under the same terms, under `Cc1ccc(NC(=O)NC2CCCCC2)cc1S(=O)(=O)N1CCOCC1` stands -9.91% (inactive); under `Cc1cc(C(=O)Cn2cnc3cc([N+](=O)[O-])ccc3c2=O)c(C)n1CC1CCCO1` (stereo unspecified), 5.54% (inactive).
As to `CCc1ccc(-n2c(SCc3cc(=O)n4cc(Br)ccc4n3)nc3[nH]ncc3c2=O)cc1`, the inhibition (at 3.6 µM) is -10.8% (inactive).
Regarding `COc1ccc(CNC(=O)COC(=O)/C=C/c2ccc(S(=O)(=O)N3CCOCC3)cc2)cc1`, the inhibition (at 3.6 µM) was -2.01% (inactive).
The same measure, in the same setting: under `CCOC(=O)C1(Cc2cccc(OC)c2)CCN(C(C)CC(C)(C)O)CC1` (stereo unspecified) stands 7.5% (inactive); under `Clc1ccc2nc(-c3ccccc3)nc(C(Cl)Cl)c2c1`, 0.32% (inactive); under `C/C(CCc1ccccc1)=N\NC(=O)c1ccc(CN2CCOCC2)cc1`, 6.96% (inactive).
`O=C(COc1cc(Cl)c(Cl)cc1Cl)NCCc1ccccn1`: the inhibition (at 3.6 µM) is 6.74% (inactive).
Same read-out and setting: under `CN(c1ccc(OCC(=O)NC2=NCCS2)cc1)S(=O)(=O)c1ccc(F)cc1` stands 9.17% (inactive); under `COC(=O)CC1=NN(c2ccccc2)C(=O)C1`, -13% (inactive); under `Cc1ccc(-c2nn(-c3cccc(F)c3)cc2CNCCc2ccncc2)o1`, -11.7% (inactive).
For the compound `COc1cccc(CNn2cn[nH]c2=S)c1OCc1ccccc1`, for the setting “at 3.6 µM”, the inhibition was -3.37% (inactive).
In the case of `COc1ccc(CCN2C(=O)N(c3ccc(OC)cc3)C(=O)C2CC(=O)Nc2ccc(OC)cc2)cc1` (stereo unspecified), where the note is “at 3.6 µM”, the inhibition was -9.07% (inactive).
Same read-out and setting: the value for `CC(NC(=O)C(=O)Nc1nccs1)c1ccccc1` (stereo unspecified) was 12.6% (inactive).
The same measure, in the same setting: the value for `CC(=O)c1sc(NC(=O)C2=NN(c3ccccc3)C(=O)CC2)nc1C` was -9.61% (inactive).
Same read-out and setting: the value for `CCOC(=O)c1sc(NC(=O)CSc2n[nH]c(CC)n2)nc1C` was -5.04% (inactive).
As to `CCCc1nc2oc3c(=O)[nH]cnc3c2c2c1COC(C)(C)C2`, the inhibition (at 3.6 µM) was -9.43% (inactive).
Same read-out and setting: the value for `O=C(C[n+]1ccc2c(c1)nnn2-c1ccccc1)c1ccc(Cl)cc1` was -3.04% (inactive); that for `COc1c(N2CCN(C(=S)Nc3ccccc3F)C(C)C2)c(F)cc2c(=O)c(C(=O)O)cn(C3CC3)c12` (stereo unspecified) was 9.08% (inactive).
Consider `COc1ccc(CNC(=O)C(Cc2ccccc2)n2cccc2)cc1` (stereo unspecified), for which the inhibition (at 3.6 µM) was 6.07% (inactive).
On the same count and under the same terms, the value for `CC1C(=O)NC(=O)C1c1ccccc1` (stereo unspecified) was 11.3% (inactive); that for `CN(CC(=O)Nc1ccccc1F)CC(=O)Nc1ccccc1Br` was 27.7% (inactive).
Still for that read-out and setting: the value for `Cn1c(SCC(=O)c2ccc(F)cc2)nnc1-c1ccccn1` was -3.85% (inactive).
Same read-out and setting: the value for `O=C(C[n+]1cc(-c2ccc(Cl)c(Cl)c2)n2c1CCC2)c1cccs1` was 2.29% (inactive).

Broadly, the inhibition is the change of the read-out against control, counted positive when it falls.
